Measurements as given in PMC4552634, “A New Set of Chemical Starting Points with Plasmodium falciparum Transmission-Blocking Potential for Antimalarial Drug Discovery” (PLoS ONE, 2015).
Read-outs that look alike come from different tables or passages of the source. The campaign covered roughly 13,000 compounds. About 3,200 (25%) showed an effect of 50% or more. This is one part of the list.

Tested on: P. falciparum stage V gametocytes
Set-up: BacTiter-Glo ATP luminescence viability of purified stage V gametocytes in 384-well plates, per cent inhibition versus DMSO
Settings: 48 h, 5 µM, inhibitor

Compound | % Inhibition [%] | % Inhibition (% Inhibition) [%]
CCCOc1ccc2ccccc2c1CNCCCCCCNCc1c(OCCC)ccc2ccccc12 [TCMDC-137966] | 143.6 | 
CC(C)(C)c1ccc(C(=O)Nc2cccc(Nc3c(C(=O)NCc4cccc(C(F)(F)F)c4)cnc4c(O)cccc34)c2)cc1.O=C(O)C(F)(F)F [TCMDC-139610] | 57.39 | 
O=C(NC1CCN(Cc2ccccc2)CC1)c1cccc(Nc2nc(-c3ccccc3)cs2)c1 [TCMDC-136774] | 0.9462 | 
O=C(CCc1ccc(Cl)cc1Cl)NC1CCC(CN2CCC(c3c[nH]c4ccccc34)CC2)CC1 (stereo not shown) [TCMDC-140262] |  | -48.76
Cc1c(C)c2c(c(C)c1O)CC[C@@](C)(C(=O)N1CCC(CN3CCC(c4c[nH]c5ccccc45)CC3)CC1)O2 [TCMDC-139899] | 79.54 | 
CC1(C)N=C(N)N=C(N)N1OCCCc1ccc(Cl)cc1Cl [TCMDC-131692] | 4.93 | 
CN(Cc1cnc2nc(N)nc(N)c2n1)c1ccc(C(=O)N[C@H](CCC(=O)OC(C)(C)C)C(=O)N[C@@H](CCC(=O)OC(C)(C)C)C(=O)OC(C)(C)C)cc1 [TCMDC-137262] | -6.983 | 
CN(C)c1cccc2c1nc(-c1ccco1)n2CC1CCCN1 (stereo not drawn) [TCMDC-133408] | -1.299 | 
Nc1nc(N)c2c(ccc3c2ccn3CCCC(F)(F)F)n1 [TCMDC-138622] | 32.41 | 
CC(=NN=C(N)N)c1ccc2c(ccc3ccccc32)c1 [TCMDC-137669] | 96.96 | 
COCCN1CCC(NCC(C)(C)c2nc(-c3ccc(Cl)c(O)c3)c(-c3ccncc3)[nH]2)CC1 [TCMDC-140926] | -95.92 | 
C(=Cc1nc2ccccc2s1)c1ccc2c(c1)OCCO2 [TCMDC-124539] | 68.35 | 
CCCCCCCc1c2c(C)c(C(=O)OCC)nc-2cc2n1CC(C)=C2C [TCMDC-124023] | 93.66 | 
CS(=O)(=O)CCNCc1ccc(-c2ccc3c(Nc4ccc(Cl)cc4F)ccnc3c2)o1 [TCMDC-138445] | 0.4033 | 
COc1ccccc1C(C)NCC(=O)Nc1cccc(C(=O)Nc2cccc(C(F)(F)F)c2)c1 (stereo not shown) [TCMDC-124871] | 31.1 | 
CCN(CC)CCN(Cc1ccc(-c2ccc(C(F)(F)F)cc2)cc1)C(=O)Cn1c(CCc2cccc(F)c2F)nc(=O)c2cc(C)ccc21 [TCMDC-141014] | 48.99 | 
O=C(/C=C/c1cccc2c1OCO2)Nc1ccnc2ccncc12 [TCMDC-139845] | -12.08 | 
O=C(NC1CCN(Cc2ccccc2)CC1)c1ccc(-c2nc3cc(Cl)c(F)cc3[nH]2)s1 [TCMDC-140100] | 2.226 | 
COc1ccc(S(=O)(=O)N2CCCC(C)C2)cc1N1CCN(C(=O)c2ccc([N+](=O)[O-])o2)CC1 (stereo not shown) [TCMDC-124803] | 27.68 | 
CC(C)CCNc1nc(NCc2ccccc2)c2cc(O)ccc2n1 [TCMDC-138436] | 91.5 | 
O=C(Cc1ccccc1)NC(CCN1CCC(O)(c2cccc(C(F)(F)F)c2)CC1)c1ccc(Cl)c(Cl)c1 (stereo not shown) [TCMDC-141711] | 14.28 | 
O=C(N[C@@H](Cc1ccccc1)C(=O)NCc1cccc(C(F)(F)F)c1)c1ccc(O)c(-c2ccc(Cl)c(Cl)c2)c1 [TCMDC-140833] | 12.7 | 

Compound | % Inhibition [%] | % Inhibition (% Inhibition) [%]
Cc1cc(OCCCNc2nc(NCCc3ccc(O)cc3)nc(N3CCNCC3)n2)c(Cl)c(C)c1Cl [TCMDC-134048] | -28.15 | 
CN1CCN(CCCN(Cc2cccc(-c3cccc(CNC4CCCC4)c3)c2)C(=O)/C=C/c2ccccc2)CC1 [TCMDC-140543] | 105.2 | 
CC(=O)C1(c2ccccc2)CCN(CCC2(c3ccc(Cl)c(Cl)c3)CN(C(=O)CC(C)C)CCO2)CC1 (stereo not shown) [TCMDC-135324] | -34.64 | 
Cc1ccn2c(C(=O)N3CCN(c4cccc5c4nc(-c4ccoc4)n5Cc4ccccn4)CC3)c(C)nc2c1 [TCMDC-134556] | -25.5 | 
Cn1nc(-c2cccc(CNCCc3cccs3)c2)c2cnc(NC3CCCC3)nc21 [TCMDC-135031] | 12.01 | 
NC(=S)Cc1ccc2c(c1)OCO2 [TCMDC-137863] | -6.254 | 
COc1ccc(CN2CCC(CNCc3cccc(-c4ccccc4)c3)CC2)cc1 [TCMDC-141349] | 97.96 | 
O=C(CCc1ccc(Cl)cc1Cl)NC1CCC(CN2CCC(c3c[nH]c4ccccc34)CC2)CC1 (stereo not shown) [TCMDC-140296] |  | -15.31
N/C(=N\c1cccc(Cc2ccc([N+](=O)[O-])cc2)n1)Nc1ccccc1 [TCMDC-138952] | 90.6 | 
CC(C)[C@H](NC(=O)c1ccc(O)c(-c2ccc(Cl)c(Cl)c2)c1)C(=O)NCCN1CCCC1 [TCMDC-140828] | 38.9 | 
NC(=O)c1cc(-c2ccccc2)cc2c(C3CCC(NCc4ccccc4)C3)c[nH]c12 (stereo not drawn) [TCMDC-136335] | 119.1 | 
CCOC(=O)c1cccc(NC(=O)Nc2cccc(-c3ncc(OCCCN)c4c3nc(-c3nonc3N)n4CC)c2)c1 [TCMDC-136205] | 109.2 | 
O=C(Nc1ccc(CCNC2=NCCN2)cc1)Nc1ccc(CCNC2=NCCN2)cc1 [TCMDC-137205] | 10.33 | 
CC(Nc1ccc2c(c1)OCCO2)C(=O)Nc1cc(C(F)(F)F)ccc1N1CCOCC1 (stereo not drawn) [TCMDC-124859] | -69.42 | 
COc1ccc2nc(-c3cc(-c4ccc(NC(=O)CN5CCOCC5)cc4)cnc3N)[nH]c2c1 [TCMDC-135373] | 7.84 | 
CCCc1cn2c3c(cc(C(=O)N[C@@H](Cc4ccccc4)[C@H](O)CNC4CCOCC4)cc13)N(C)S(=O)(=O)CC2 [TCMDC-135772] | 9.174 | 
COc1ccc2nccc([C@@H](O)CN3CCC(NC(=O)c4cc5c(F)cc(F)cc5[nH]4)CC3)c2n1 [TCMDC-134945] | -17.57 | 
CCOC(=O)c1cc(C(=O)NCCCCN2CCC(c3ccc(CC)cc3OCC)CC2)ccc1-c1ccc(C(F)(F)F)cc1 [TCMDC-138755] | 83.47 | 
Oc1cccc(-c2nc(-c3ccccc3)c(-c3ccc(Oc4ccc(-c5[nH]c(-c6cccc(O)c6)nc5-c5ccccc5)cc4)cc3)[nH]2)c1 [TCMDC-125666] | -19.27 | 
CCCc1cc(C(=O)N[C@@H](Cc2ccccc2)[C@H](O)CNC(C)(C)c2cccc(OC)c2)c(F)c(N2CCCC2=O)c1 [TCMDC-135396] | 48.39 | 
Cc1cccc(-c2ccc(NC(=O)Nc3ccc4nccc(N5CCN(C)CC5)c4c3)cc2C)n1 [TCMDC-139353] | 26.78 | 
